Measurements published in the supplement of paper PMC3545927.
Some of the results follow. The hit rate among all sequences tested is not known here.

Biological target: furin, P09958
Test: furin cleavage Z-score vs untreated control; higher = more cleavage, active = 3.5 or more, inactive = 1 or less, 8 variable residues between constant flanks
In short: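 To give the cleavage Z-score, log read counts were set against furin-free reactions, lowess-adjusted and scaled by median absolute deviation. These counts came from PCR adapter-tagged, sequenced DNA released when purified furin cut 8-mer peptides fused to a cDNA oligonucleotide and held on magnetic beads by their N-terminus. Digests were 0.01 ml, 1:10 enzyme:substrate, in 50 mM HEPES pH 7.5 with CaCl2 and NaCl, for 7.5, 15 or 30 min.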

Sequence of furin, P09958 (P09958 whole entry): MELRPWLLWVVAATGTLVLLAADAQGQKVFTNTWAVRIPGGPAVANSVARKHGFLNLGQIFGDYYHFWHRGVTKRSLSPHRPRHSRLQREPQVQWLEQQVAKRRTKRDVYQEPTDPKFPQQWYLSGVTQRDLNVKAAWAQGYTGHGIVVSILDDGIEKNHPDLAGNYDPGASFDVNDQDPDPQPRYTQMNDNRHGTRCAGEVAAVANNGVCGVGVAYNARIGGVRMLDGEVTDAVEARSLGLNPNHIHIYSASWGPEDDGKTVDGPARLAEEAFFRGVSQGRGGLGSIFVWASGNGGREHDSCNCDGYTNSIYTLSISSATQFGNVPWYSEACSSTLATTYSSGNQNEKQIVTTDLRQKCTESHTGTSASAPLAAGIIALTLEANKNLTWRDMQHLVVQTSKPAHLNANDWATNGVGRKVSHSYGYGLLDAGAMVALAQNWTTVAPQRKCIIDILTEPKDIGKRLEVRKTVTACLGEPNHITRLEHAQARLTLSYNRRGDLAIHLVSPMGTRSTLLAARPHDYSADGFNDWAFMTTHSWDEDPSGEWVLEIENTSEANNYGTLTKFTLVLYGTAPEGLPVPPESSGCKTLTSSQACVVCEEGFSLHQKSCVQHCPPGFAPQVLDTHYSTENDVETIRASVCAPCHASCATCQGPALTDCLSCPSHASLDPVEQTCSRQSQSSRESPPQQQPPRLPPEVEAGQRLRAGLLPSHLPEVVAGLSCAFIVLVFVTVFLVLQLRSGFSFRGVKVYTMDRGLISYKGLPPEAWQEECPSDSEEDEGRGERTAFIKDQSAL

| Sequence | furin cleavage Z-score (7.5 min) | furin cleavage Z-score (15 min) | furin cleavage Z-score (30 min) |
| --- | --- | --- | --- |
| CAEVKTSTWVAGNASASA [HC2194] | 0.637 (inactive) | -0.239 (inactive) | -1.95 (inactive) |
| CAMKARPEKSAGNASASA [FS-1139] | 0.00638 (inactive) | -0.792 (inactive) | -2.08 (inactive) |
| CATLSRKSRDAGNASASA [FS-1173] | 10.1 (active) | 11.3 (active) | 6.95 (active) |
| CAVKAAASKVAGNASASA [HC1406] | -0.468 (inactive) | 1.05 | -0.785 (inactive) |
| CADIPRYKRMAGNASASA [FS-1189] | 6.09 (active) | 5.32 (active) | 5.91 (active) |
| CAVKARIKRMAGNASASA [FS-310] | 8.88 (active) | 10.6 (active) | 7.99 (active) |
| CANNSREKKAAGNASASA [FS-1378] | -0.625 (inactive) | -0.493 (inactive) | -0.698 (inactive) |
| CAKDSRLSRDAGNASASA [FS-1017] | -0.904 (inactive) | 0.551 (inactive) | 0.282 (inactive) |
| CATLSRKKRAAGNASASA [FS-567] | 9.09 (active) | 8.88 (active) | 6.75 (active) |
| CAKLEVVTSTAGNASASA [HC2274] | 0.95 (inactive) | 0.175 (inactive) | -1.42 (inactive) |
| CAVISRKKRMAGNASASA [FS-888] | 8.47 (active) | 11.4 (active) | 8.35 (active) |
| CAIISKKKRMAGNASASA [FS-908] | 0.592 (inactive) | -0.299 (inactive) | 1.14 |
| CAGHITGHRMAGNASASA [HC316] | 0.56 (inactive) | -0.81 (inactive) | -0.0561 (inactive) |
| CATNRRPQDVAGNASASA [HC168] | -1.65 (inactive) | -1.52 (inactive) | 0.59 (inactive) |
| CATNRRKKRAAGNASASA [FS-1174] | 8.44 (active) | 7.81 (active) | 8.15 (active) |
| CAADLMGYIPAGNASASA [HC226] | -1.64 (inactive) | -1.67 (inactive) | 0.444 (inactive) |

| Sequence | furin cleavage Z-score (7.5 min) | furin cleavage Z-score (15 min) | furin cleavage Z-score (30 min) |
| --- | --- | --- | --- |
| CALKWRFDRSAGNASASA [FS-1640] | 3.41 | 4.74 (active) | 4.58 (active) |
| CARQGRFDRSAGNASASA [FS-190] | 4.75 (active) | 6.18 (active) | 4.85 (active) |
| CALKKRGILSAGNASASA [FS-2409] | -1.13 (inactive) | -2.56 (inactive) | 0.734 (inactive) |
| CARQGRSHHLAGNASASA [FS-2167] | 0.537 (inactive) | 1.01 | 2.02 |
| CAWKDLLEDNAGNASASA [HC1432] | 0.826 (inactive) | 1.39 | -0.792 (inactive) |
| CAILSSLTVTAGNASASA [HC1134] | -0.227 (inactive) | -0.375 (inactive) | -0.271 (inactive) |
| CAIGGAGNNTAGNASASA [HC446] | 0.332 (inactive) | -0.689 (inactive) | 0.317 (inactive) |
| CAGSSSTSGIAGNASASA [HC1337] | 0.384 (inactive) | 0.604 (inactive) | -0.961 (inactive) |
| CAEVVTPTWVAGNASASA [HC160] | 0.0725 (inactive) | -1.35 (inactive) | -0.017 (inactive) |
| CALASRGARVAGNASASA [FS-267] | -0.386 (inactive) | -0.302 (inactive) | 0.249 (inactive) |
| CAVAARRARVAGNASASA [FS-307] | 1.69 | 3.8 (active) | 3.48 |
| CASPPRRARVAGNASASA [FS-1571] | 0.556 (inactive) | 0.566 (inactive) | 3.24 |
| CAASRRRARVAGNASASA [FS-1187] | 3.47 | 3.01 | 4.72 (active) |
| CARSRRRSRVAGNASASA [FS-3095] | 1.94 | 0.692 (inactive) | 3.48 |
| CAESDAAARVAGNASASA [HC1129] | -0.953 (inactive) | -0.591 (inactive) | -1.03 (inactive) |
